The results in this text go back to PubChem BioAssay (Tox21).

The structures appear in SMILES notation. Several values for one entry are separate records, joined by “and”; a condition that tells them apart may be missing. Identical values can stand only once. Inconclusive results are not listed. The source holds several records for some structures; these can differ, active in one and inactive in another. Activity calls are given as the source filed them. The call rests on the fitted dose curve; in most records, active means well fitted curve in the direction sought with a large enough effect in the repeat runs; inconclusive means weak or mixed curves; inactive means no such curve, though single readings can be large; an effect the other way counts as inactive or inconclusive.

A short description of experiment [1]: Caspase-3/7 induction in HepG2 cells by small molecules, qHTS assay (AID 1346978). Further: nearly all actives have a fitted effect of over 15% in size. Summed up: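 Wild-type HepG2 cells, 2,000/well, settled 5 hr at 37 C and 5% CO2, then compound-treated for 17 hr; caspase-3/7 activity read by luminescent Caspase-Glo 3/7 after 30 min at room temperature.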
(In general: qHTS replaces the single test concentration by a dilution series.)

The nature of experiment [2]: Caspase-3/7 induction in CHO-K1 cells by small molecules, qHTS cell viability counter screen (AID 1346979). Further: nearly all actives have a fitted effect of over 35% in size. Further: potency means the concentration at half of the fitted maximal effect. Summed up:
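Cells (CHO-K1, wild type) are plated at 1,500 per well and incubated 5hr. Test compounds in DMSO are then pinned in, followed by 16hr at 37C and 5% CO2. Viability is read by CellTiter-Fluor fluorescence after 1hr.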

Experiment [3] in a line: Caspase-3/7 induction in CHO-K1 cells by small molecules, qHTS assay (AID 1346980). Further: nearly all actives have a fitted effect of over 15% in size. Summed up: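 Wild-type CHO-K1 cells exposed to compounds for 17hr at 37 C, 5% CO2. Caspase-3/7 activity then measured by Caspase-Glo 3/7 luminescence after 30min at room temperature.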
Experiment [4] is described as follows: Caspase-3/7 induction in HepG2 cells by small molecules, qHTS cell viability counter screen (AID 1346981). Further: nearly all actives have a fitted effect of over 30% in size. Further: potency means the concentration at half of the fitted maximal effect. Summed up:
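Multiplexed with the caspase-3/7 assay: HepG2 cells, 16 hr compound treatment, CellTiter-Fluor viability detection by fluorescence.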

In experiment [5] the target is Cytochrome P450 2C19 (Homo sapiens) (UniProt P33261). Description: Cytochrome P450 Family 2 Subfamily C Member 19 (CYP2C19) small molecule antagonists: luciferase reporter qHTS assay (AID 1671197). Further: nearly all actives have a fitted effect of over 65% in size. Further: potency means the concentration at half of the fitted maximal effect. Summed up: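 Relative luminescence units recorded 20 min after the detection reagent stopped a 1 h, 37C CYP2C19 reaction on proluciferin substrate, which was started by NADPH regeneration following 10 min room-temperature compound preincubation; ketoconazole positive control.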
On the technique in general: In a reporter assay the amount or activity of a reporter protein is the signal.

The target of experiment [6] is Cytochrome P450 2C9 (Homo sapiens) (UniProt P11712). Description: Cytochrome P450 Family 2 Subfamily C Member 9 (CYP2C9) small molecule antagonists: luciferase reporter qHTS assay (AID 1671198). Further: nearly all actives have a fitted effect of over 50% in size. Further: potency means the concentration at half of the fitted maximal effect. In a few lines:
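P450-Glo proluciferin substrate with CYP2C9 enzyme; 10 min RT preincubation, then NADPH regeneration 1 h at 37C; luciferin detection reagent 20 min RT, luminescence in relative luminescence units.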

Experiment [7] concerns the target Cytochrome P450 1A2 (Homo sapiens) (UniProt P05177). As to the kind of experiment: Cytochrome P450 Family 1 Subfamily A Member 2 (CYP1A2) small molecule antagonists: luciferase reporter qHTS assay (AID 1671199). Further: nearly all actives have a fitted effect of over 50% in size. Further: potency means the concentration at half of the fitted maximal effect. In a few lines:
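CYP1A2 turnover of a luminogenic substrate was quantified after 1 h with NADPH regeneration at room temperature. Furafylline served as positive control.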

Experiment [8] deals with Voltage-gated inwardly rectifying potassium channel KCNH2 (Homo sapiens) (UniProt Q12809). Description: Human Ether-a-go-go-Related Gene (hERG) channel small molecule antagonists: fluorescence cell-based qHTS assay (AID 1671200). Further: nearly all actives have a fitted effect of over 50% in size. Further: potency means the concentration at half of the fitted maximal effect. In a few lines: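 Channel function was assessed by thallium flux. Cells seeded the previous day and kept at 37 C took up FluxOR II dye over 1 h in the dark at room temperature, then sat another 10 min before stimulation.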
On the technique in general: hERG is a cardiac potassium channel; its block is linked to QT prolongation.

For experiment [9], the target named is Cytochrome P450 3A4 (Homo sapiens) (UniProt P08684). As to the kind of experiment: Cytochrome P450 Family 3 Subfamily A Member 4 (CYP3A4) small molecule antagonists: luciferase reporter qHTS assay (AID 1671201). Further: nearly all actives have a fitted effect of over 50% in size. Further: potency means the concentration at half of the fitted maximal effect. Summed up: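 Compounds in DMSO were pin-transferred onto CYP3A4 enzyme-substrate mix and held 10 min at room temperature. NADPH regenerating solution started the reaction for 1 h; luciferin detection reagent stopped it, and luminescence was read after 20 min.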

Experiment [10] deals with Cytochrome P450 2D6 (Homo sapiens) (UniProt P10635). Description: Cytochrome P450 Family 2 Subfamily D Member 6 (CYP2D6) small molecule antagonists: luciferase reporter qHTS assay (AID 1671196). Further: nearly all actives have a fitted effect of over 50% in size. Further: potency means the concentration at half of the fitted maximal effect. In a few lines: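 Luminescence (RLU), read 20 min after detection reagent, indicated CYP2D6 conversion of proluciferin to luciferin during a 1 h NADPH-dependent reaction at room temperature.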

Experiment [11] deals with Nuclear receptor subfamily 1 group I member 2 (Homo sapiens) (UniProt O75469). Description: Human pregnane X receptor (PXR) small molecule agonists, qHTS assay (AID 1346982). Further: nearly all actives have a fitted effect of over 35% in size. Further: potency means the concentration at half of the fitted maximal effect. In a few lines: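 We seeded PXR-Luc HepG2 cells in assay medium containing 5% charcoal-stripped FBS, added compounds 5 hr later, incubated 24 hr, and read luminescence with ONE-Glo reagent.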
Experiment [12] deals with Nuclear receptor subfamily 1 group I member 2 (Rattus norvegicus) (UniProt Q9R1A7). As to the kind of experiment: Rat pregnane X receptor (rPXR) activation by small molecules, qHTS assay (AID 1346983). Further: nearly all actives have a fitted effect of over 20% in size. As to conditions: rPXR luciferase reporter cells, One-Glo luminescence, 24 h; stronger effect = higher value. In a few lines: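 Cell-based rPXR activation assay: rPXR cells, 2,000 per well, rested 5hr at 37 C, then exposed to compounds in DMSO for 24 hr at 37 C. Luciferase activity read by One-Glo luminescence after 30 min at room temperature.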

In experiment [13] the target is Nuclear receptor subfamily 1 group I member 2 (Homo sapiens) (UniProt O75469). As to the kind of experiment: Human pregnane X receptor (PXR) activation by small molecules, qHTS assay (AID 1346985). Further: nearly all actives have a fitted effect of over 40% in size. In a few lines: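 DPX-2 cells (HepG2 co-transfected with a PXR response element and a CYP3A4-promoter luciferase construct) were seeded at 2,000 per well, rested 5 hr at 37C, then exposed to DMSO-dissolved compounds for 24 hr. Activation was read as luciferase luminescence.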

For experiment [14] the target is unchanged. As to the kind of experiment: CYP3A4 induction through human pregnane X receptor (PXR) by small molecules, qHTS assay (AID 1346984). Further: nearly all actives have a fitted effect of over 40% in size. In a few lines: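 qHTS, concentration-response format: HepG2 DPX-2 line, PXR/CYP3A4-luc. Exposure 24 h, 37C. Substrate Luciferin-IPA 3uM final, 3 h. Detection One-Glo, 30 min RT.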
On the % scale 0 is the no-effect control and ±100 the full control effect.

Sequence of Nuclear receptor subfamily 1 group I member 2 (Homo sapiens) (O75469 whole entry, looked up): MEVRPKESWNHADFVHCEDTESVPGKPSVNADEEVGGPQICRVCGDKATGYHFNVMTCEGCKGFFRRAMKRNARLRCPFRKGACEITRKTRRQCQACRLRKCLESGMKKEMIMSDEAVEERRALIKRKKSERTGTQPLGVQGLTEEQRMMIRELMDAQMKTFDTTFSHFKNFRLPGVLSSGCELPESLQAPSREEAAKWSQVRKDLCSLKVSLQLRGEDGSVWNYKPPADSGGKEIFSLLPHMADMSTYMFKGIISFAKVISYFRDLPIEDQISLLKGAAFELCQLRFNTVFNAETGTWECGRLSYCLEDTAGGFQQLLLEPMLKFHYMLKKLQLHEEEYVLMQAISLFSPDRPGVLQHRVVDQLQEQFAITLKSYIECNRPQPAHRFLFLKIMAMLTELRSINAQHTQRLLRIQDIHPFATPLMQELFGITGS
Sequence of Cytochrome P450 2C9 (Homo sapiens) (P11712 whole entry, looked up): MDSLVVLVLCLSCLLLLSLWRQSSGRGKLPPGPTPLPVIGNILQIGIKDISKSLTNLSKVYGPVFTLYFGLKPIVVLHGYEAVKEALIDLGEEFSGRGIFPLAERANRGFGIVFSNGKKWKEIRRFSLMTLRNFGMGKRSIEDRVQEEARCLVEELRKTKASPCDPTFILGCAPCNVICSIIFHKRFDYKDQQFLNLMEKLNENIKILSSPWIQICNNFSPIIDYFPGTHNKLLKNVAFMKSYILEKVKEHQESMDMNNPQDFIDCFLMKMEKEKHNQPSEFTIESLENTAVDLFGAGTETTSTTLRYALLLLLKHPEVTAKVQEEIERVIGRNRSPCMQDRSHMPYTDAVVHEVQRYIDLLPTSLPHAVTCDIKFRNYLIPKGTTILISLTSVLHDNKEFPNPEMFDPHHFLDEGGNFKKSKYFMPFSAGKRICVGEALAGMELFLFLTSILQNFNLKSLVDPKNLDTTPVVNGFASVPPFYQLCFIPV
Sequence of Nuclear receptor subfamily 1 group I member 2 (Rattus norvegicus) (Q9R1A7 whole entry, looked up): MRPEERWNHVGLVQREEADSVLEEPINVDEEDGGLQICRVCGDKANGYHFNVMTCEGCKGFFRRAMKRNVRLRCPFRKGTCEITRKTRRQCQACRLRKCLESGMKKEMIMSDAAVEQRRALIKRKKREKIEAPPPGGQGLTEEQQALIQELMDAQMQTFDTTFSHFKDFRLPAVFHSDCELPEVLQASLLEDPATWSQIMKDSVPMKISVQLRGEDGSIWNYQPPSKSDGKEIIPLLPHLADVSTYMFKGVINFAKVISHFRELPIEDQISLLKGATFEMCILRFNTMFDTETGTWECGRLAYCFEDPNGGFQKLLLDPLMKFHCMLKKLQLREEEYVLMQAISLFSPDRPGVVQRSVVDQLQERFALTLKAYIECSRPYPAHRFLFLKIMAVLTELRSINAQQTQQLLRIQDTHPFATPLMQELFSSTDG
Sequence of Cytochrome P450 3A4 (Homo sapiens) (P08684 whole entry, looked up): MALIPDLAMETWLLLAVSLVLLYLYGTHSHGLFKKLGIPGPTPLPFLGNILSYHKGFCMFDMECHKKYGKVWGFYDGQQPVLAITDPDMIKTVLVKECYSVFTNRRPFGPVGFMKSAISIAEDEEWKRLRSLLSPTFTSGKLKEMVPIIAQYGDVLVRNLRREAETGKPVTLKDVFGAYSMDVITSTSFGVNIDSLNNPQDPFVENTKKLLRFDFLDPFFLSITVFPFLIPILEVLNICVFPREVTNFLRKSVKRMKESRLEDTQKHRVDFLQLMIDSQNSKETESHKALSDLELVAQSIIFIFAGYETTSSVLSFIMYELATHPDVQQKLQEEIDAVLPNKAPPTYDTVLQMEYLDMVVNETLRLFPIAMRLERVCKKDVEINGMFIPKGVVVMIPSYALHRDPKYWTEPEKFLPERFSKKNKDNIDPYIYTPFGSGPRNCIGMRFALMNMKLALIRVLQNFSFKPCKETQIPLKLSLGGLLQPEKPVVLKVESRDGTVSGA
Sequence of Cytochrome P450 2D6 (Homo sapiens) (P10635 whole entry, looked up): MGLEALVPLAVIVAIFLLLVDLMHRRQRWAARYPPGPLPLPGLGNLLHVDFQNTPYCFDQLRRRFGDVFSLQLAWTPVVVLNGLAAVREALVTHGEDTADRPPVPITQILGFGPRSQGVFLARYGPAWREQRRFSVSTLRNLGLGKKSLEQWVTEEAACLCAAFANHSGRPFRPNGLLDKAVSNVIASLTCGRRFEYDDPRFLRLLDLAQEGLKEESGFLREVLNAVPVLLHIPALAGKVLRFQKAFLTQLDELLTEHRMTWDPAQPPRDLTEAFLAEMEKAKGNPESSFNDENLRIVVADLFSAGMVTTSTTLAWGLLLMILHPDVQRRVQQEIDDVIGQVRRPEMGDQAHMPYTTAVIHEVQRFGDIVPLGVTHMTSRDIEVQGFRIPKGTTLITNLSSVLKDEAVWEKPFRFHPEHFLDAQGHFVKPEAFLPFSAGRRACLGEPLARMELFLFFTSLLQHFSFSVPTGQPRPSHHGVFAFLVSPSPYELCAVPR
Sequence of Cytochrome P450 1A2 (Homo sapiens) (P05177 whole entry, looked up): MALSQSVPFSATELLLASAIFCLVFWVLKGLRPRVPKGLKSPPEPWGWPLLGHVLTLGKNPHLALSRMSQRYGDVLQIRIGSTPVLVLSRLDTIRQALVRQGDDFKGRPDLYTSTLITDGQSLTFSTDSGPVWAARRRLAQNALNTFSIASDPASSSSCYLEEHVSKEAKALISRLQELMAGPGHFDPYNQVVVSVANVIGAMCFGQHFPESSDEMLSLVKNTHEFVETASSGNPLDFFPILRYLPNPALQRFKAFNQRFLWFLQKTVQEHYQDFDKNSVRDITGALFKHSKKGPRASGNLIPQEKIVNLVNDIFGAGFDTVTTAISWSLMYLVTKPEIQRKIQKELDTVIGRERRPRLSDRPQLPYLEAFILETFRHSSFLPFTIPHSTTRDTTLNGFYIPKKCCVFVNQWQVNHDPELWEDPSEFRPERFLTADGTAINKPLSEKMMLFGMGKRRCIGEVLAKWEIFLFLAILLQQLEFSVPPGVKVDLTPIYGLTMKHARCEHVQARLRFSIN
Sequence of Voltage-gated inwardly rectifying potassium channel KCNH2 (Homo sapiens) (Q12809 whole entry, looked up): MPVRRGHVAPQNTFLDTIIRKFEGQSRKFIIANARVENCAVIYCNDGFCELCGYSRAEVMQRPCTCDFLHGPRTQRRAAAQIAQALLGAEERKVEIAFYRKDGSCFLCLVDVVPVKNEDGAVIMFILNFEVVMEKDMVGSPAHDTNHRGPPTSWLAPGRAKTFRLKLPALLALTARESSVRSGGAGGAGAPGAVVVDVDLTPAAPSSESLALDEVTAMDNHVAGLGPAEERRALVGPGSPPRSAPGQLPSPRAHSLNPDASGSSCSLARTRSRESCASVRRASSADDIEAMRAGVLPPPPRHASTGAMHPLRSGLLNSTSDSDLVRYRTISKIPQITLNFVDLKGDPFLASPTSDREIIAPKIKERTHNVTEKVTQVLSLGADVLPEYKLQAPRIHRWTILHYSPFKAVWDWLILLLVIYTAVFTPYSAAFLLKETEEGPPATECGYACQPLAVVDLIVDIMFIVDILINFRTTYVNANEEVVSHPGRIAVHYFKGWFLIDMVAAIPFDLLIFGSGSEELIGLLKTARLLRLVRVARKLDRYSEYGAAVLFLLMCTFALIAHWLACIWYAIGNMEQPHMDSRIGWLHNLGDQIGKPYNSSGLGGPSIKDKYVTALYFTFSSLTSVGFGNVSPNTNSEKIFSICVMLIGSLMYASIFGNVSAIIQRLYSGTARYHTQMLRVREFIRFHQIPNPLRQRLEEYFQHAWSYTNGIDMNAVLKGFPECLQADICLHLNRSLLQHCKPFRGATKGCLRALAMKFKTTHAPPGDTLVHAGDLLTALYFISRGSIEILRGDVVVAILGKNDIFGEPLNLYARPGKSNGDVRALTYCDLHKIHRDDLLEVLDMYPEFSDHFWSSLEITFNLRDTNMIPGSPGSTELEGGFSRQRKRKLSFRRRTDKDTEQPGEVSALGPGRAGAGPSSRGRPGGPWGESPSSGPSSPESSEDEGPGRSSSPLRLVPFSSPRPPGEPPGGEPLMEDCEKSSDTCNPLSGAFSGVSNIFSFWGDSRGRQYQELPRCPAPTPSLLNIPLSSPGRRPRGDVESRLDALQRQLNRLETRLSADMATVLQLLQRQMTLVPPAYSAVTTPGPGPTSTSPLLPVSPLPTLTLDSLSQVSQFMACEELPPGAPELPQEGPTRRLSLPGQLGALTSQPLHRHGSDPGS
Sequence of Cytochrome P450 2C19 (Homo sapiens) (P33261 whole entry, looked up): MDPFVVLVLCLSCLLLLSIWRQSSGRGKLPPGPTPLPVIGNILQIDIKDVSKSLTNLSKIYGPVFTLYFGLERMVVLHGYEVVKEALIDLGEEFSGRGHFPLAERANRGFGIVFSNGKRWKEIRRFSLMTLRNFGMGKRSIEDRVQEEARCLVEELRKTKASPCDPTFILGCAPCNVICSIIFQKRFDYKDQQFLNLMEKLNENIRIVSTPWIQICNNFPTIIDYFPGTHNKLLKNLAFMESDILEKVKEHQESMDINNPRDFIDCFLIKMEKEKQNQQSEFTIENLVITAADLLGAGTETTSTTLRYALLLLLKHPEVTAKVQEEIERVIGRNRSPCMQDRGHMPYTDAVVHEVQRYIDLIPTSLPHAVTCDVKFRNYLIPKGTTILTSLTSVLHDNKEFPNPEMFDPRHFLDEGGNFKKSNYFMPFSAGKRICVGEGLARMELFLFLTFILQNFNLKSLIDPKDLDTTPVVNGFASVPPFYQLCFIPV

For the molecule `Nc1ccc2cc3ccccc3cc2c1`, the Potency entry in [1], in experiment [2], in [3], in experiment [4] and in [8] was “inactive” throughout. Further, the Potency in [5] was 72.3 µM (active) and 35.6 µM (active); in experiment [6], 32.3 µM (active) and 31.7 µM (active); in [7] it was 4.06 µM (active) and 2.24 µM (active); in experiment [9], 9.1 µM (active) and 12.6 µM (active).

In the case of `CC(=O)Nc1ccc(C(=O)CCl)cc1`, the Potency result in experiment [1], in experiment [3], in [4], in [8] and in [9] was “inactive” in each case. Further, the Potency in experiment [2] was 54.8 µM (active) and 17.2 µM (active); in [5], “inactive and 79.6 µM (active)”; in experiment [6] it was 63.3 µM (active); in experiment [7], 31.7 µM (active).

For the molecule `CC(C)(C)c1ccccc1`, the Potency entry in experiment [1], in experiment [2], in [3], in experiment [4], in [10] and in experiment [5] was “inactive” throughout. In addition, the Potency entry in experiment [8] and in experiment [9] was “inactive” in each case. In addition, the Potency in [7] is 20 µM (active).

As for `CC[C@]1(O)C[C@@H]2CN(CCc3c([nH]c4ccccc34)[C@@](C(=O)OC)(c3cc4c(cc3OC)N(C)[C@H]3[C@@](O)(C(=O)OC)[C@H](OC(C)=O)[C@]5(CC)C=CCN6CC[C@]43[C@@H]65)C2)C1`, the Potency entry in experiment [1], in experiment [3] and in [8] was “inactive” throughout. The Potency is 1.33 µM (active) and 119 nM (active) in experiment [2]; 29.8 µM (active) in experiment [4].

In the case of `c1ccc2c(c1)-c1cccc3c1c-2cc1ccccc13`, the Potency entry in experiment [1], in experiment [3], in experiment [4], in [6], in [8] and in experiment [9] was “inactive” in each case. The Potency is 47.4 µM (active) in experiment [2]; 27.6 µM (active) and inactive in [10]; 694 nM (active) and 1 µM (active) in experiment [7].

In the case of `O=Nc1ccc(Nc2ccccc2)cc1`, the Potency entry in experiment [1], in [3] and in [8] was “inactive” throughout. Also, the Potency in [2] is 7.74 µM (active) and 13.7 µM (active); in [11] it was 61.4 µM (active) and 48.6 µM (active); in experiment [10], 28.4 µM (active) and 35.6 µM (active); in experiment [5], 5.67 µM (active) and 8.94 µM (active); in experiment [6] it was 14.2 µM (active) and 28.3 µM (active); in experiment [7] it was 16 µM (active) and 28.3 µM (active). Moreover, the Potency in [9] was 8.99 µM (active) and 12.6 µM (active).

Consider `CC(C(O)c1ccc(O)cc1)N1CCC(Cc2ccccc2)CC1` (stereo unspecified), for which the Potency result in experiment [1], in experiment [2], in experiment [4], in experiment [11], in experiment [13] and in experiment [6] was “inactive” throughout. Further, the Potency result in [7] and in [9] was “inactive” each time. In experiment [12], the max activation was -2.92% (inactive). Further, the Potency in [8] is 6.01 µM (active).

Turning to `Nc1nc(=S)c2[nH]cnc2[nH]1`, the Potency result in experiment [1], in [14], in experiment [13], in [10] and in [9] was “inactive” throughout. For the same molecule, the Potency in experiment [2] is 5.31 µM (active) and 9.69 µM (active) and 3.76 µM (active); in experiment [5] it was 30.9 µM (active); in experiment [6], 38.9 µM (active) and 71 µM (active) and 30.9 µM (active); in experiment [7], 30.9 µM (active) and 35.6 µM (active). In [12], the max activation is -4.65% (inactive).

As for `CC(C)(C)NCC(O)COc1ccccc1OCC1CCCO1` (stereo unspecified), the Potency result in [1], in experiment [2], in experiment [4], in experiment [11], in experiment [5] and in experiment [6] was “inactive” each time. Moreover, the Potency entry in [7], in experiment [8] and in experiment [9] was “inactive” throughout. Besides, the Potency in [10] is 2.75 µM (active).

Turning to `CN1C(=O)c2ccc([N+](=O)[O-])cc2C1=O`, the Potency entry in experiment [1], in [2], in experiment [4] and in experiment [8] was “inactive” throughout. For the same molecule, the Potency in [5] is 70.9 µM (active); in experiment [7] it was 20 µM (active); in experiment [9], 39.9 µM (active).

`CCN(CC)c1ccc2c(C)cc(=O)oc2c1`: the Potency result in [1], in [10], in experiment [6] and in experiment [8] was “inactive” each time. Moreover, the Potency in experiment [11] was 54.9 µM (active) and 48.6 µM (active); in [5] it was 40.2 µM (active) and 31.7 µM (active); in experiment [7], 2.02 µM (active) and 2.83 µM (active); in [9], 20.2 µM (active) and 31.7 µM (active).

Regarding `C1COC(NC(C2CC2)C2CC2)=N1`, the Potency result in experiment [1], in experiment [2], in [4], in experiment [11], in experiment [5] and in experiment [6] was “inactive” in each case. The Potency entry in experiment [7], in [8] and in [9] was “inactive” in each case. The Potency in experiment [10] was 15.5 µM (active).

As to `O=C(O)CCc1ccccc1`, the Potency entry in experiment [1], in experiment [2], in [11], in [10], in [5] and in experiment [6] was “inactive” in each case. Also, the Potency result in experiment [7], in experiment [8] and in experiment [9] was “inactive” each time.

Take `[Cl][In]([Cl])[Cl]`: the Potency entry in [1], in [2], in experiment [4], in experiment [14], in experiment [13] and in experiment [10] was “inactive” each time. Further, the Potency result in experiment [6], in [8] and in experiment [9] was “inactive” throughout. The max activation in experiment [12] was -5.91% (inactive). The Potency entry was “inactive and 35.6 µM (active)” in experiment [5]; 37.7 µM (active) in [7].

Turning to `O=C(Cl)c1cccc(C(=O)Cl)c1`, the Potency entry in experiment [1], in experiment [2], in experiment [4], in experiment [11], in [10] and in [7] was “inactive” each time. In addition, the Potency result in experiment [8] and in experiment [9] was “inactive” in each case. Moreover, the Potency in experiment [5] is 79.6 µM (active) and inactive.
